In PubChem BioAssay AID588350 (The Scripps Research Institute Molecular Screening Center, 2011):
About 1,200 (63%) of roughly 1,900 compounds were called active. So high a share suggests a set chosen from earlier hits. These entries were drawn from the full list. Unmarked numbers belong to inactive results.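 The calls were made as follows: active = mean activation above the mean of solvent-only control wells plus 3 SD (cut at about 22% in these data); inactive = the rest.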

assay: frataxin GAA30 reporter activation – cell-based, luminescence, HEK293, lucGAA30, triplicate, counter-screen for GAA850 frataxin promoter activator project, confirmation (AID 588350); details: HEK293 lucGAA30 FXN promoter luciferase, 24 h; at 6 µM; stronger effect = higher value; DMSO = 0%, 5 µM ipriflavone = 100%;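 also: counterscreen of GAA850 promoter hits where activity marks nonselective or luminescence artifacts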

| Compound | activation |
| --- | --- |
| Cn1c(CCN2CCCCCC2)nc2cc(NC(=O)Nc3ccccc3)ccc21 | 122% (active) |
| CN(C)CCNC(=O)c1ccc(Cl)c2cc3ccccc3nc12 | -3.95% |
| Cc1ccccc1Nc1c([N+](=O)[O-])ccc2nonc12 | 29.2% (active) |
| COc1cc(/C=N/Nc2nc3ccccc3s2)ccc1O | 124% (active) |
| CCCCCOc1ccc(CSC2=NCCN2)cc1[N+](=O)[O-] | 79.1% (active) |
| O=C(NCCCn1ccnc1)c1cc(-c2ccccc2)on1 | 204% (active) |
| N#CC1=C(SCc2ccc(C#N)cc2)N=C(N)C(c2nc(-c3ccccc3)cs2)C12CCCCC2 (stereo not given) | 2.61% |
| O=C(N/N=C/C=C/c1ccco1)c1cccs1 | 82.6% (active) |
| CNc1nc(Nc2ccc(C)c(Cl)c2)nc(N)c1[N+](=O)[O-] | 159% (active) |
| Fc1ccc2nc(N3CCCCC3)sc2c1 | 95.9% (active) |
| COc1ccc(C2Nc3ccccc3C(=O)N2c2ccc(Cl)cc2)cc1Cn1cc([N+](=O)[O-])cn1 (stereo not given) | 92.3% (active) |
| O=C1[C@H]2[C@@H](c3ccc(Cl)cc3)N3C(=O)N(c4cccc(F)c4)C(=O)[C@@]3(Cc3ccccc3)[C@H]2C(=O)N1C1CCCCC1 | 16.9% |
| CC(Sc1nc2c([nH]c3ccccc32)c(=O)n1C)c1ccccc1 (stereo not given) | 22.8% (active) |
| CCOc1ccc(Nc2oc(Cc3ccccc3)nc2C#N)cc1 | 58.9% (active) |
| Cc1cc(C)nc(S/C=C/C(=O)c2ccccc2)n1 | -58.6% |
| COc1ccc(Cl)cc1NC(=O)CN(C)C(=O)CCCc1c[nH]c2ccccc12 | 16.9% |
| CN(C)[C@@H]1C(=O)C(C(N)=O)=C(O)[C@@]2(O)C(=O)C3=C(O)c4c(O)ccc(Cl)c4[C@@H](O)[C@H]3C[C@@H]12 | 25.7% (active) |
| C[C@@]12C(=O)N(c3cccc(Br)c3)C(=O)N1[C@H](c1ccc(Cl)cc1)[C@@H]1C(=O)N(C3CCCCC3)C(=O)[C@@H]12 | 0.25% |
| O=C1[C@H]2[C@@H](c3ccc(F)cc3)N3C(=O)N(c4ccc(C(F)(F)F)cc4)C(=O)[C@@]3(Cc3ccccc3)[C@H]2C(=O)N1C1CCCCC1 | 26.3% (active) |
| Cc1nnc(Sc2nc3c(c(=O)[nH]c(=O)n3C)n2Cc2ccccc2)s1 | 12.3% |

| Compound | activation |
| --- | --- |
| O=C(NC1CCCC1)c1cc(-c2ccccc2)on1 | 161% (active) |
| O=C(NCc1ccco1)c1ccc(Cn2c(=O)c3sccc3n(Cc3ccc(F)cc3)c2=O)cc1 | 24.6% (active) |
| CC[C@@]12C(=O)N(c3ccccc3)C(=O)N1[C@H](c1ccc(Br)cc1)[C@@H]1C(=O)N(C(C)(C)C)C(=O)[C@@H]12 | 21.7% |
| N#Cc1c(N)nc2c3c(sc(=N)c2c1N)NC(=O)CC3c1ccccc1Cl (stereo not given) | 25.4% (active) |
| Cc1ccc(-c2c3c(=O)n(C)c(=O)n(C)c3cn2-n2cnnc2)cc1 | -0.74% |
| COc1ccc2[nH]c(=O)c(CN(Cc3nnnn3CCc3ccccc3)CC3CCCO3)cc2c1 (stereo not given) | -9.61% |
| Oc1ccccc1-c1cc(-c2ccc(Cl)cc2)n[nH]1 | 124% (active) |
| Cc1cc(C(=O)N/N=C\C(Br)=C\c2ccccc2)c(C)o1 | 58.9% (active) |
| O=C1N=C(N2CCCC2)S/C1=C\c1cccc(Br)c1 | 60.8% (active) |
| CN1C(=O)/C(=C\c2cc(Br)cs2)c2ccccc21 | 102% (active) |
| CCOC(=O)c1cc2c(=O)n3ccccc3nc2n(CC(C)C)c1=NC(=O)c1c(-c2c(F)cccc2Cl)noc1C | -0.82% |
| Cc1ccc(C(=O)NNc2ncnc3ccccc23)cc1 | 79.1% (active) |
| CC(C)c1ccc(NS(=O)(=O)c2cn(C)c(=O)n(C)c2=O)cc1 | 13.1% |
| Cc1nc(-c2ccc(F)cc2)c(CC(=O)Nc2cc(S(=O)(=O)N3CCCCC3)ccc2C)s1 | 16.7% |
| CC1CCc2sc3nc(N4CCN(CCO)CC4)n4ncnc4c3c2C1 (stereo not given) | 61.1% (active) |
| Cc1c(-c2ccccc2)nc(N)c(C#N)c1-c1cccs1 | 23.3% (active) |
| CC(C)(C)c1ccc(C(=O)NCc2ccco2)cc1 | 102% (active) |
| CC1(C(=O)NCc2cccc3ccccc23)CCN1Cc1ccc(-c2ccccc2)o1 (stereo not given) | 24.2% (active) |
| CC(C)c1cc(C(=O)N/N=C/C(Br)=C/c2ccccc2)n[nH]1 | -1.66% |
| CC(C)CCC(C)NC(=O)c1ccc2nccnc2c1 (stereo not given) | 77% (active) |

| Compound | activation |
| --- | --- |
| CC(C)(C)N1C(=O)[C@H]2[C@@H](c3ccc(Br)cc3)N3C(=O)N(c4cccc(Cl)c4)C(=O)[C@@]3(C)[C@H]2C1=O | 20.4% |
| COc1ccccc1N1CCN(C(=O)c2cc(-c3ccc(Br)cc3)on2)CC1 | -9.05% |
| COc1ccc(-n2cc(-c3ccccc3)c3c(=S)nc[nH]c32)cc1 | 15.8% |
| Cc1ccc(-n2c(C)cc(/C=C(\C#N)C(=O)NCC3CCCO3)c2C)cc1 (stereo not given) | 110% (active) |
| CC[C@]1(C(=O)OC)[C@H]2C(=O)N(Cc3ccccc3)C(=O)[C@H]2[C@H]2CN=C(SCc3ccccc3)N21 | 15.5% |
| Cc1ccc(NC(=O)c2sc3nc(N)c(C#N)cc3c2N)cc1 | 61.2% (active) |
| Cc1ccc(C2Nc3cccc4cccc(c34)N2)cc1 | 24.8% (active) |
| Cc1ccc(-c2nc3ccccc3[nH]c2=O)cc1 | 101% (active) |
| CCC(=O)NC(=Nc1nc2ccccc2s1)NC(=O)CC | 129% (active) |
| COCCn1c(=NC(=O)c2ccccc2[N+](=O)[O-])sc2cc(S(C)(=O)=O)ccc21 | 51.5% (active) |
| COc1ccccc1C1=Nc2cccc3cccc(c23)N1 | 15.9% |
| CN(C(=O)c1cc2c(=O)n3ccccc3nc2s1)C1CCCCC1 | 116% (active) |
| COC(=O)c1ccc(CSc2nc3ccccc3c(=O)n2-c2cccc(OC)c2)o1 | 19.9% |
| O=[N+]([O-])c1ccc(C=Nc2ccc(Cl)cc2Cl)s1 | -6.04% |
| COC(=O)[C@@]1(C)[C@H]2C(=O)N(Cc3ccccc3)C(=O)[C@H]2[C@H]2CN=C(SCC3CC3)N21 | 29.2% (active) |
| CCCCn1c(SCC(=O)NCCc2ccc(OC)c(OC)c2)nc2c1c(=O)n(C)c(=O)n2C | 26.9% (active) |
| O=C(CN(c1cc(C(F)(F)F)ccc1Cl)S(=O)(=O)c1ccccc1)NCc1cccnc1 | 20.5% |
| COc1ccc(-c2csc(Nc3ccc(O)cc3)n2)cc1 | 107% (active) |
| COc1cccc(Nc2nc(N)c([N+](=O)[O-])c(NCc3ccco3)n2)c1 | 42% (active) |
| O=C(Nc1nnc(S(=O)(=O)N2CCCCCC2)s1)c1cccc(Br)c1 | 31.3% (active) |
